In the supplement of paper PMC6555819:

What follows are sequences tested on VDR:RXRa (NR concentration 270 nM, RXRa partner concentration 90 nM) (assay: PBM binding z-score (relative to random genomic background probes); higher = stronger binding; sequences stand for … in GC…GCGATTGACAGCGTAGAATGAAGG).
Description: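 Protein-binding microarray (Agilent 4x180K custom design, double-stranded 60-nt probes: 5' GC cap, 34-nt variable region, 24-nt constant primer region; full probe sequence given). Purified or IVT nuclear receptor:RXRα heterodimers (3:1 NR:RXRα, mostly 270:90 nM) or homodimers were incubated for 1 h in PBS with 2% milk and no ligand, then detected with Alexa488 antibodies. Fluorescence from o1-orientation probes (~5 replicates averaged) was converted to z-scores against 500 random hg19 background probes. Variable regions are seed direct-repeat (DR0–DR5) sites, all their single-nucleotide variants and half-site ablations.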

Question: How did the PBM binding z-score turn out when CAAACTAGGGCAAAGGTCAAAGTCGAGCCAACCA was run?
Answer: Its PBM binding z-score is 5.41.

Question: With CCTAGCAGGCCAATGTGGGTCACTCAAGGCTTGA as the sequence, how does the PBM binding z-score read?
Answer: The PBM binding z-score was 1.02.

Question: With TCTAGTTGGTCAATGGTCACACACTCGAAATGCG as the sequence, how does the PBM binding z-score read?
Answer: Its PBM binding z-score is 0.851.

Question: TGAATGAGGTTAAAGTTCAGGGAACGTGGCGTCG was tested. Which PBM binding z-score did it give?
Answer: The PBM binding z-score was 4.37.

Question: TCTCGGAGGCCACGAAAGGTCAGAGCTCGACATC was tested. Which PBM binding z-score did it give?
Answer: Its PBM binding z-score is 3.62.

Question: Which PBM binding z-score does the source give for ATCTCTAGGTCAGACTCAGTTCAGTGAAGAACGC here?
Answer: The PBM binding z-score was 3.36.

Question: ATACCAAGGTGACCGTGAGGTCGTTGATACTAAC was tested. Which PBM binding z-score did it give?
Answer: Its PBM binding z-score is 4.04.

Question: How did the PBM binding z-score turn out when GCTCGGAGGACATGGTCAGAGCTTTGTCCGTAGA was run?
Answer: The PBM binding z-score was -0.753.

Question: Which PBM binding z-score does the source give for CCAGACAGGTGAAAGGTAACTCGGTCTGGTACGC here?
Answer: Its PBM binding z-score is 0.865.

Question: How did the PBM binding z-score turn out when TGATTGAGGTTATAAGATCAGGGAACGTTGCAAA was run?
Answer: The PBM binding z-score was 1.01.

Question: CTCGAAAGGTCGTGCTCAAGTGAGTATACCAAAC was tested. Which PBM binding z-score did it give?
Answer: Its PBM binding z-score is 3.13.

Question: How did the PBM binding z-score turn out when AATACAGGGTCATAGTAGGCCAGAGTACGCACAG was run?
Answer: Its PBM binding z-score is 4.63.

Question: With TCATATAGGTAAATGCTAGGTGAATGTCCGATCT as the sequence, how does the PBM binding z-score read?
Answer: The PBM binding z-score was 0.74.

Question: CATACAGGGTCAGCTAGGCCAGAGTTGGGACGGC was tested. Which PBM binding z-score did it give?
Answer: Its PBM binding z-score is 3.74.

Question: CAAACTAGGTCAAGAGGCCAAAGTCCGCTTCCCG was tested. Which PBM binding z-score did it give?
Answer: The PBM binding z-score was 2.16.

Question: How did the PBM binding z-score turn out when CGAACGAGGGCATGAGGTGATAGCAAATGCCGAT was run?
Answer: Its PBM binding z-score is 0.93.

Question: How did the PBM binding z-score turn out when CTACCAAGGTGAACAAGGTCGTTGAGTACTATTC was run?
Answer: Its PBM binding z-score is 6.19.

Question: ACTCGGAGGACAAAGGTCTGAGCTACGCCAGTGA was tested. Which PBM binding z-score did it give?
Answer: The PBM binding z-score was -0.29.

Question: With CCTTACGGGTCACGAGGTTATAGCCCGACGAGCG as the sequence, how does the PBM binding z-score read?
Answer: Its PBM binding z-score is 5.11.

Question: For TCGAATAGGTTAGTCGGGGCATTCAGCCAACATA, which PBM binding z-score is on record?
Answer: The PBM binding z-score was 3.04.

Question: With CAAACTACGTCAAAGGTCAAAGTCGAGCCAACCA as the sequence, how does the PBM binding z-score read?
Answer: The PBM binding z-score was 5.02.

Question: Which PBM binding z-score does the source give for ATCTCTAGGTAAGACTCAGCTCAGTGAAGAACGC here?
Answer: The PBM binding z-score was -0.134.

Question: TGGAGTAGGTTAGGGGCATTCAGAATGGCGTCGA was tested. Which PBM binding z-score did it give?
Answer: The PBM binding z-score was 1.05.

Question: With CCTACTGGGCTATCAGGTCATTGATATCAACGTT as the sequence, how does the PBM binding z-score read?
Answer: Its PBM binding z-score is 1.36.

Question: Which PBM binding z-score does the source give for GTTCGGAGGACAAGGTCAGAGCTTTGTCCGTAGA here?
Answer: The PBM binding z-score was 1.42.

Question: How did the PBM binding z-score turn out when ACAGACAGGTGAGTTAAGGTAACTCAGCTGGACG was run?
Answer: The PBM binding z-score was -0.161.

Question: How did the PBM binding z-score turn out when GCTAGTTGGTCAGTAAAAGGACACACACCGGTCG was run?
Answer: Its PBM binding z-score is -0.213.

Question: CGTCCAAGGTGAGAGAGGTCAGTGAATGCCGAGT was tested. Which PBM binding z-score did it give?
Answer: The PBM binding z-score was 5.51.

Question: CGAACTAGGTTAGAACAGGACAGTGAAGGATGAT was tested. Which PBM binding z-score did it give?
Answer: Its PBM binding z-score is -0.215.

Question: With AATACAGGGTCACTAGGCCAGATTAGGTACGAAT as the sequence, how does the PBM binding z-score read?
Answer: Its PBM binding z-score is 4.21.

Question: With CGAACAAGGTCAAGGACAGTGAATCTCCGCACGC as the sequence, how does the PBM binding z-score read?
Answer: Its PBM binding z-score is 4.11.

Question: With ACTAGTAGTTGACTTAGGGCAACCGATACGACGC as the sequence, how does the PBM binding z-score read?
Answer: The PBM binding z-score was 0.0405.

Question: For CCTACTGGGCCATTCAGAGGTCATAGATCATATG, which PBM binding z-score is on record?
Answer: The PBM binding z-score was 3.64.

Question: For ATACCCAGGTGATCGTGAGGTCGTTGATACTAAC, which PBM binding z-score is on record?
Answer: The PBM binding z-score was 2.51.

Question: Which PBM binding z-score does the source give for AGAATGAGGTTATTAAAATCAGGGAATTGCGGTC here?
Answer: The PBM binding z-score was 0.984.

Question: With ACAGACAGGTGATGAAGTTAACTCAGGCTATCAT as the sequence, how does the PBM binding z-score read?
Answer: The PBM binding z-score was 0.117.

Question: For CAAACAAGGTCAAGGTCAAAGTCGGTTTGTGCCA, which PBM binding z-score is on record?
Answer: The PBM binding z-score was 6.23.

Question: With CAAACTAGGTCAAAGGTCAAAGGCGAGCCAACCA as the sequence, how does the PBM binding z-score read?
Answer: The PBM binding z-score was 6.82.

Question: ATCGAAACGTCGAGGTGAGTATAGAGAAAGGGAA was tested. Which PBM binding z-score did it give?
Answer: The PBM binding z-score was -0.325.

Question: Which PBM binding z-score does the source give for GCGACTGGGGCAAAGCAGGTTACCATAAGGTTGG here?
Answer: Its PBM binding z-score is 0.149.
